# Where “and” joins values, the source holds several entries; their conditions need not be identical. Equal entries are not always repeated. Compounds without any hit were thinned out: in the full panel of roughly 83,000, 20% have a hit.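 Each cell line was grown in a 96-well plate and treated with one concentration of compound for 48 hours. Values below 10 were considered active.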 Calls of active or inactive are those of the source.
# Tests used:
# Test in all cases: NCI-60 one-dose screen, 48 h (100 = growth as untreated, 0 = no growth, -100 = all killed)
# Conditions in all cases: 10 µM unless noted
# SK-MEL-2 melanoma = test system: SK-MEL-2 melanoma
# EKVX NSCLC = test system: EKVX NSCLC
# SN12C renal = test system: SN12C renal
# UO-31 renal = test system: UO-31 renal
# TK-10 renal = test system: TK-10 renal
# ACHN renal = test system: ACHN renal
# CAKI-1 renal = test system: CAKI-1 renal
# A498 renal = test system: A498 renal
# CCRF-CEM leukemia = test system: CCRF-CEM leukemia
# MOLT-4 leukemia = test system: MOLT-4 leukemia
# SR leukemia = test system: SR leukemia
# RPMI-8226 leukemia = test system: RPMI-8226 leukemia
# OVCAR-5 ovarian = test system: OVCAR-5 ovarian
# OVCAR-4 ovarian = test system: OVCAR-4 ovarian
# SK-OV-3 ovarian = test system: SK-OV-3 ovarian
# IGROV1 ovarian = test system: IGROV1 ovarian
# OVCAR-3 ovarian = test system: OVCAR-3 ovarian
# HS 578T breast = test system: HS 578T breast
# NCI/ADR-RES ovarian = test system: NCI/ADR-RES ovarian
# OVCAR-8 ovarian = test system: OVCAR-8 ovarian
SMILES,growth (SK-MEL-2 melanoma),growth (EKVX NSCLC),growth (SN12C renal),growth (UO-31 renal),growth (TK-10 renal),growth (ACHN renal),growth (CAKI-1 renal),growth (A498 renal),growth (CCRF-CEM leukemia),growth (MOLT-4 leukemia),growth (SR leukemia),growth (RPMI-8226 leukemia),growth (OVCAR-5 ovarian),growth (OVCAR-4 ovarian),growth (SK-OV-3 ovarian),growth (IGROV1 ovarian),growth (OVCAR-3 ovarian),growth (HS 578T breast),growth (NCI/ADR-RES ovarian),growth (OVCAR-8 ovarian)
C=C1C(=O)O[C@H]2[C@H]1CC/C(CNS(=O)(=O)c1ccc3ccccc3c1)=C\CC[C@@]1(C)O[C@@H]21,43.7% (inactive),66.6% (inactive),29.1% (inactive),-88% (active),-78.5% (active),-39.3% (active),15.3% (inactive),58.2% (inactive),-18.1% (active),-27.6% (active),-12.4% (active),-4.34% (active),14.9% (inactive),24.2% (inactive),84.6% (inactive),37.1% (inactive),-39.6% (active),67% (inactive),65.2% (inactive),–
Cn1cc2c(=O)nc3c(-c4nc5ccccc5[nH]4)n[nH]n3c2n1,30.4% (inactive),95.6% (inactive),77.9% (inactive),90.8% (inactive),120% (inactive),98.1% (inactive),86.8% (inactive),58.7% (inactive),6.27% (active),47.8% (inactive),32.2% (inactive),50.6% (inactive),126% (inactive),90.6% (inactive),85.2% (inactive),91.8% (inactive),73.4% (inactive),93.5% (inactive),95.1% (inactive),–
Nc1n[nH]c2cccc(C#Cc3cccc(NC(=O)c4ccc(N5CCOCC5)c(C(F)(F)F)c4)c3)c12,-7.56% (active),18.4% (inactive),9.03% (active),-31.7% (active),16.5% (inactive),-0.609% (active),9.52% (active),-34.3% (active),10.5% (inactive),7.67% (active),12.6% (inactive),-0.476% (active),8.26% (active),25.6% (inactive),2.24% (active),-39.1% (active),34.9% (inactive),-11.4% (active),14.4% (inactive),–
O=C(CCl)N(O)c1ccc(/C=C/c2ccccc2)cc1,88.1% (inactive) and 77.7% (inactive),81.7% (inactive),63.3% (inactive) and 48.8% (inactive),66.4% (inactive) and 65.2% (inactive),89.7% (inactive) and 81.1% (inactive),97.8% (inactive) and 87.6% (inactive),95.3% (inactive) and 91.1% (inactive),69.2% (inactive) and 87.1% (inactive),-4.68% (active) and 10.3% (inactive),7.08% (active) and 12.4% (inactive),11% (inactive),72.7% (inactive) and 65.9% (inactive),109% (inactive) and 119% (inactive),103% (inactive) and 94.9% (inactive),101% (inactive) and 105% (inactive),70.9% (inactive) and 61.9% (inactive),98.7% (inactive) and 81.9% (inactive),107% (inactive) and 111% (inactive),86.3% (inactive) and 89.1% (inactive),–
Cn1c(=O)c2c(nc(Nc3cc(=O)[nH]c(=O)[nH]3)n2Cc2ccccc2)n(C)c1=O,-2.98% (active),90% (inactive),95.2% (inactive),79.5% (inactive),14.3% (inactive),100% (inactive),37.9% (inactive),-13.8% (active),95.1% (inactive),92.7% (inactive),90.7% (inactive),87.9% (inactive),96.9% (inactive),52.4% (inactive),24.6% (inactive),89.4% (inactive),0.369% (active),-16.6% (active),99.7% (inactive),–
O=C1/C(=C/c2cn(-c3ccccc3)nc2-c2ccccc2)SC(=S)N1c1ccc(Cl)cc1,97.4% (inactive),81.9% (inactive),69.2% (inactive),65.7% (inactive),91.8% (inactive),81.9% (inactive),75.2% (inactive),67% (inactive),54% (inactive),74.7% (inactive),39.5% (inactive),78.8% (inactive),93.4% (inactive),80.3% (inactive),104% (inactive),69.1% (inactive),83.4% (inactive),83.7% (inactive),85.7% (inactive),–
CC(=O)Nc1c(I)c(NC(C)=O)c(I)c(C(=O)O)c1I,111% (inactive) and 93.8% (inactive),102% (inactive) and 90.6% (inactive),102% (inactive) and 106% (inactive),76.3% (inactive) and 88.3% (inactive),120% (inactive) and 101% (inactive),96.9% (inactive) and 112% (inactive),89.8% (inactive) and 91.3% (inactive),107% (inactive) and 123% (inactive),95.9% (inactive) and 105% (inactive),96.9% (inactive) and 90.1% (inactive),86.7% (inactive) and 80.5% (inactive),106% (inactive) and 112% (inactive),102% (inactive) and 108% (inactive),90.4% (inactive),105% (inactive) and 110% (inactive),108% (inactive),111% (inactive) and 116% (inactive),105% (inactive) and 171% (inactive),106% (inactive) and 109% (inactive),–
C[N+]1=C(/C=C\C=C\c2ccccc2)C(C)(C)c2ccccc21,10.9% (inactive),31.5% (inactive),-2.25% (active),39.3% (inactive),50.3% (inactive),43.8% (inactive),38.4% (inactive),61.2% (inactive),-8.67% (active),0.0688% (active),-14.3% (active),-25.5% (active),45.1% (inactive),39.9% (inactive),92.8% (inactive),19.9% (inactive),-4.63% (active),25% (inactive),75.3% (inactive),–
CCN1CCN(CC(=O)Nc2nc3ccc(NCc4ccc(C)cc4)cc3s2)CC1,75.8% (inactive),72.6% (inactive),63.3% (inactive),61.6% (inactive),93.6% (inactive),85.6% (inactive),50.7% (inactive),94% (inactive),55.8% (inactive),50.5% (inactive),7.22% (active),48.8% (inactive),80.5% (inactive),75% (inactive),91.5% (inactive),91.4% (inactive),70.3% (inactive),84.9% (inactive),81.8% (inactive),–
O=c1c(/C=C/c2ccco2)nnc2sc(Nc3ccc(Cl)cc3)nn12,95.6% (inactive),90.9% (inactive),107% (inactive),79% (inactive),146% (inactive),98.2% (inactive),98.5% (inactive),108% (inactive),98% (inactive),95.7% (inactive),96% (inactive),–,97.1% (inactive),90.7% (inactive),86.4% (inactive),68.8% (inactive),106% (inactive),91% (inactive),102% (inactive),101% (inactive)
COc1ccc(/C=N/C2=C(C#N)C(c3ccccc3)c3c(ccc4ccccc34)O2)cc1 (stereo not given),49.7% (inactive),32.7% (inactive),48% (inactive),37.5% (inactive),64.4% (inactive),35.3% (inactive),13.9% (inactive),-6.08% (active),15.2% (inactive),27.3% (inactive),17.5% (inactive),-2.96% (active),48.8% (inactive),52.3% (inactive),45.3% (inactive),23.5% (inactive),-11% (active),17.5% (inactive),10.3% (inactive),–
COc1ccc(-c2ccc(-c3ccc(C(=N)N)cn3)s2)cc1Cl,-54% (active),-58.4% (active),-81% (active),-89.9% (active),-73.1% (active),-98.2% (active),-98.4% (active),99% (inactive),-36.1% (active),-31.5% (active),0.301% (active),-41.6% (active),-95.5% (active),-82.8% (active),100% (inactive),-83% (active),-38.1% (active),-68.5% (active),0.998% (active),–
Cc1ccc(-c2nc3nc(-c4ccccc4)nc(N4CCCNCC4)c3o2)cc1,-2.85% (active),39% (inactive),-87.9% (active),-98.1% (active),-60% (active),-98.9% (active),-9.04% (active),98.4% (inactive),-75.8% (active),-68.1% (active),-49.7% (active),-55% (active),-32.4% (active),-52.3% (active),79.9% (inactive),-73.8% (active),-81.7% (active),-18.1% (active),-29.8% (active),–
O=C(Nc1ccc2ncsc2c1)c1csc(Nc2ccc3[nH]ncc3c2)n1,50.6% (inactive),58.6% (inactive),49.9% (inactive),50.3% (inactive),55.2% (inactive),50.5% (inactive),30.3% (inactive),36.8% (inactive),23% (inactive),49.8% (inactive),29.1% (inactive),13.6% (inactive),78.6% (inactive),74.8% (inactive),52.9% (inactive),59.1% (inactive),8.38% (active),37.7% (inactive),56.9% (inactive),–
CN1CCCc2cc(/C=C3\SC(=S)N(C(Cc4ccc(O)cc4)C(=O)O)C3=O)ccc21 (stereo not given),103% (inactive),91.6% (inactive),93.3% (inactive),79.7% (inactive),102% (inactive),103% (inactive),89% (inactive),87.8% (inactive),106% (inactive),103% (inactive),105% (inactive),95.8% (inactive),101% (inactive),98.2% (inactive),107% (inactive),102% (inactive),95.5% (inactive),102% (inactive),100% (inactive),–

# Source: PubChem BioAssay (NCI)
